{
  "source": "the supplement of paper PMC12632987",
  "binders": {"B1": {"name": "usp_38_diff_out_14_2_99 (protein)", "chain": "AKEELEKATKETLKVLKEAIKKAKELLKEVKKDPSKAEEATKKLFEEWDKAADAVGKLAKLIEEHKEERKLNKEAIEKVNKELTELTKVTLEALEEAAKA"}, "B2": {"name": "usp_38_diff_out_15_85_150 (protein)", "chain": "TPEELKAEIEREIEEAERLLERAEELLRDPEAPLEEIRRVLDEAAEALGRADHLARELRRLSPEYRAYVEEVLKRLDELVDRLEELAREAFLREADELEA"}, "B3": {"name": "usp_38_diff_out_14_54_123 (protein)", "chain": "SEELEELLEEARRALEEARRALREAERLLREGGPLEEVREALDRAARAIGRLGEALRRARALATDPEVLKELERLEKEADELVDRYTELARRALEMEAER"}, "B4": {"name": "usp_38_diff_out_14_54_128 (protein)", "chain": "DEEIERLLEEARKKLEELKKLKEELKKLVKAGASMEEIFAAYDKAADAAAAAGEAIRRLRKLSTDPEVKEEARKLEEEVNKLLDEVTELVTEALERAAER"}, "B5": {"name": "usp_38_diff_out_15_85_149 (protein)", "chain": "KIEELKKQLQAAIDEAEALLAEAEALLKKGTPEALEAARKALDAAAKAIGQADQLLRELRKAGADKEELEAYQKRLDALTDRYEALARELFEKEMELQEK"}, "B6": {"name": "usp_38_diff_out_14_75_134 (protein)", "chain": "SEKEELEERLAALEARLEALVAEGVISGRLEVELGAVLHTARLAIEAGRLEEARRLLDIAEEALADPARAREILRANEDFIVSTHLRLELERLAAEEAAR"}, "B7": {"name": "usp_38_diff_out_14_75_129 (protein)", "chain": "SEREKLEERLEAAEARLAALVAAGVISGRTEVKLGAVLHVARLAIEQGDLETAEKLLEIVEKALADPANADKILDENEDFIVSTYKELALRELEEEEKKR"}, "B8": {"name": "usp_38_diff_out_14_2_98 (protein)", "chain": "AEEELKKATEETLKVLDEAIKKAKELKERVKKDPSLAEEAREELFKAWDKAADAVGELAKLMEEHRELRELNKKAVEEVNKKLTELTEELLEALELAAEA"}, "B9": {"name": "usp_38_diff_out_14_75_132 (protein)", "chain": "SEKEELEKRLEELEKRLEELEKEGKLTGRLVVELGGVLHVAREAIEAGKLETAKKLLEIAEQALEDPERAREILRENEDFIVDTYKELALEEIEKEEAER"}, "B10": {"name": "usp_38_diff_out_14_75_131 (protein)", "chain": "SEREELERRLEELRARLAALEAAGVITGRKVVKLGGALHVAELAIRAGRLEEARKILDIVEEALDDPERADEILDENEDFIVDTYKELALAEIEAEEAAR"}, "B11": {"name": "usp_38_diff_out_15_114_140 (protein)", "chain": "SAEEEAAEELRQREIAAGRDVARDLLAELRELKKRGRLTPAREERLLLGLEGLARLAIELGDEELARLVLEALDAFAEISDPETQARARALRAELEAAMA"}, "B12": {"name": "usp_38_diff_out_14_54_127 (protein)", "chain": "DEEIKRLLEEARKYLEEAKKALAELKELVAAGAAPEEVFAAYDKAADAIAKAGEAIRRLMRLSTDPEVRKEAREIQEEADKLVDEMTEAVTAAQEKAAEA"}, "B13": {"name": "usp_38_diff_out_15_17_145 (protein)", "chain": "DEEARRLELEAERAAMDAVIADARATLTRLAAKAKAAGWAEVAAEYEAAIAALDAGDLEAAAEHLERAARLLWDKNPRDATIAGGLAYALRRKVELDRLE"}, "B14": {"name": "usp_38_diff_out_14_75_133 (protein)", "chain": "SEREELEKRLEELRARLAALVAAGVISGRLEVELGAVLYTAELAIEAGKLEEAKKLLDIAEAALDDPANAKAILDANEDFIVSTYKELELERIEREEEEE"}, "B15": {"name": "usp_38_diff_out_15_114_142 (protein)", "chain": "SAEEEAEEELRELEIKAGKDVAEELLEELKELRKRGRLTPAREERLLLGLRGLAILAIELKNKELAELVLEALEEFAKISDPETRAEAEKLAAELKKAMA"}, "B16": {"name": "usp_38_diff_out_15_85_151 (protein)", "chain": "SPEELKKKIEEKLEEARRLLEEARRLLADPNAPLEEIRKVLDEAARALGEAEHLARELRKLSPEYREEVEKYLKELDELVDELEALAREAFLREAEAQEA"}, "B17": {"name": "usp_38_diff_out_14_54_126 (protein)", "chain": "SERLRRLLEEARRKLAEAERYLEEAEKALEEGAPLEEIERLLDEAARALGAAARALREAATLATDPESRAELEELRARADELTDRYTELAREAFLRRLEE"}, "B18": {"name": "usp_38_diff_out_14_54_125 (protein)", "chain": "MEELEKLLKEAEKALKEAEKALAAAEALLEAGGPLAEIRALLDAAARAIGAAGEALRKARALATDPEVKKKLEELRKRADELVDRYNELARRALEREAAA"}, "B19": {"name": "usp_38_diff_out_14_75_130 (protein)", "chain": "SMKEELEKRLEELEERLKELEEKGVLTGRTVVELGGVLYVARLAIEAGDLETAEKLLEIAEKALEDPENAKEILDENEDFIVSTHIELELRRIEEEEAAR"}, "B20": {"name": "usp_38_diff_out_15_85_153 (protein)", "chain": "SPEEIKKEIEREIEEAERLIEEARRLLEDPEAPLEEVREVLDEAARHLGRAQHLARELRRLSPEYREFVKEAEKRLDELVDELEELAREAHLREAEELEA"}, "B21": {"name": "usp_38_diff_out_14_75_137 (protein)", "chain": "SRKEELRERLAEARARLDALVAEGRITGRLEVELRGILHIAEEAIEAGRLEEAERLLDIAERALDDPANARAIIRANEDFIVSTAKKLDLERIEEEEERR"}, "B22": {"name": "usp_38_diff_out_14_75_135 (protein)", "chain": "SEREELERRLEELEERLARLVAEGVISGRTEVKLGAVLHVARLAIEEGRLEEARKLLEIVERALADPERADEILEENEDFIVSTYLELELRRLAEEEAKR"}, "B23": {"name": "usp_38_diff_out_14_75_136 (protein)", "chain": "SEREELRARLAAARARLDALVAAGVISGRLEVELGAVLHVAALAIEAGDLETARRLLDIVEAALADPARAREILRAAEDFIVDAYKRLELRRIEEEEEER"}, "B24": {"name": "usp_38_diff_out_15_42_146 (protein)", "chain": "SQLEEELRLIVEAMEAERDRVVADVATLPEAKLKRLARRNLEGAKGEAERTGDPVAAEIAALYEEGLANPATLKAKMQEAVRLTYDRAIAEVRRRMEEEA"}, "B25": {"name": "usp_38_diff_out_15_114_143 (protein)", "chain": "SEEEEAEEELRRLEIEEGLRVAEELLAELEELRKRGRLTPAREERLLLGLEGLAILAIELGDEELARRVLEALRALAEISSPETRARAEALAAELEAAMA"}, "B26": {"name": "usp_38_diff_out_15_85_147 (protein)", "chain": "ALEELRRELEEAIREARRLLEEARKLLAEKTPEALKAAREALDRAAEHLGRAAELLRELRRAGADPAELARLQAELDELVDEYEKLALELFEKEIELQEA"}, "B27": {"name": "usp_38_diff_out_15_114_141 (protein)", "chain": "SAEEEAAAELREREVAAGLAVARDLLAELEELARRGRLTPAREERLLLGLRGLARLAIELGDRELAEEVLRALDAFAAIASPELRAEAEALRAELEAAMA"}, "B28": {"name": "usp_38_diff_out_15_114_139 (protein)", "chain": "SEEEEAEEELRKLEIEQGKKVAEDLLAELERLAKEGRLTPAREERLLLGLKGLAKLAIELKDKELAELVLKALEAFAKISSPEHRKEAEKLAKELKEAMA"}, "B29": {"name": "usp_38_diff_out_14_54_124 (protein)", "chain": "MEELERLLEEAERALREAEEALERAERLLEEGGPLEEIRRELDRAARAIGRLGEALRRARALATDPEVKKRLEELEKKADELVDRYNELARRALEMEAER"}, "B30": {"name": "usp_38_diff_out_14_75_138 (protein)", "chain": "SREEELRKRLEEAEARLAELVAQGKITGRKEVELRGILHIAREAIEAGRLEEAEKLLDIAEEALENPEKAKEIIDENEDFIVSTAKELALREIEEEEKRR"}, "B31": {"name": "usp_38_diff_out_15_85_152 (protein)", "chain": "SPEEIKKEIKKEIEKAKELIKEAKKLLKDPNAKLEEIRKVLDEAAKALGKAEYLARELRKLSPEYREEVKEYLKELDELVDELEKLEREAFLRMAEEQEA"}, "B32": {"name": "usp_38_diff_out_15_17_144 (protein)", "chain": "DPESEALYREALRANIASVFDEAAAIAAKRAARAEAEGNAELAAALRRLRDLLEHRDETPLADIAAAARELAALAEEAGDYRTAAIAGGVAAAAEELAEL"}},
  "data": [
    {"target": "T1, USP38, Q8NB14", "T1 chain": "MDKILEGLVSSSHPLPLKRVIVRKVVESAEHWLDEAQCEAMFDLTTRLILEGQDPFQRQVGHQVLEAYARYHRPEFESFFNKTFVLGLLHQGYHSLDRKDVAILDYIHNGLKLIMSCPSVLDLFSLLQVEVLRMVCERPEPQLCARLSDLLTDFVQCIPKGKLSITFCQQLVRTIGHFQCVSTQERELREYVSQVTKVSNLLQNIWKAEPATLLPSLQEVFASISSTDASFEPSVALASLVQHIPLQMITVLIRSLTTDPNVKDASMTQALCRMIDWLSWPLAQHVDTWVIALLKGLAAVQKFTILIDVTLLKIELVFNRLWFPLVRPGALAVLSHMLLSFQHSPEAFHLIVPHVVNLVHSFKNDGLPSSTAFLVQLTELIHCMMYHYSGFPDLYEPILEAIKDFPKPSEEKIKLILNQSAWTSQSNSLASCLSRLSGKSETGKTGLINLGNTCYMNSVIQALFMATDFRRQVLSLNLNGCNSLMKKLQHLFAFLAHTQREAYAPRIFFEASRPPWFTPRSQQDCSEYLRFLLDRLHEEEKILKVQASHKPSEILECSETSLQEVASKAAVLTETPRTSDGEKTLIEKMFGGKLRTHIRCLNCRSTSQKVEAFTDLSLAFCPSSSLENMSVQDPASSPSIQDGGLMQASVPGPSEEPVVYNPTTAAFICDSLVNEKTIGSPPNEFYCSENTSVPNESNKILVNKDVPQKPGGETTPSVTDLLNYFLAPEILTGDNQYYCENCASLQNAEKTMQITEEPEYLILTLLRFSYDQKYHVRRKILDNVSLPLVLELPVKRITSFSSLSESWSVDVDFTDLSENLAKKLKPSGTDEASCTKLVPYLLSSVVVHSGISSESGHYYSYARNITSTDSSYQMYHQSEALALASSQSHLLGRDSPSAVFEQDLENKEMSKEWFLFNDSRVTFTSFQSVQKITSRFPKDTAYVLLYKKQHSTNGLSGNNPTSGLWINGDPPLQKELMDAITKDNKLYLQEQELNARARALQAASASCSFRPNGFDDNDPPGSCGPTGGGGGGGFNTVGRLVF", "experiment": "median log2 fold change of GCK-ALFA target abundance (FLAG IP / Myc IP barcode read proportion) (log2 ratio); each designed protein is fused to an ALFA-tag nanobody in HEK293 cells to bring the named protein to FLAG-tagged glucokinase (GCK); Myc marks an untargeted standard; higher = target protein stabilised (more abundant)", "conditions": "target protein: 3xFLAG-MCP-GCK-ALFA reporter; HEK293 landing pad (RPLP)", "method_in_brief": "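HEK293 landing-pad cells received a recombined binder library fused to the ALFA nanobody and were induced with 2 μg mL^−1 doxycycline, then transfected with a plasmid encoding a FLAG-tagged target and a Myc-tagged standard. Lysates were collected after 48 h for anti-FLAG and anti-Myc immunoprecipitation, and the circular RNA barcodes were reverse transcribed, amplified and sequenced. Target abundance for each binder is the median log2 ratio of FLAG to Myc barcode read proportions. Barcodes had to reach a proportion of at least 10^−7 in both replicates, each binder needed at least 3 barcodes per replicate, a pseudocount of 10^−6 was applied, and the two replicates were pooled.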", "values": [
      {"binder": "B1", "median log2 fold change": -0.478},
      {"binder": "B2", "median log2 fold change": 0.0224},
      {"binder": "B3", "median log2 fold change": 0.491},
      {"binder": "B4", "median log2 fold change": -0.492},
      {"binder": "B5", "median log2 fold change": 0.113},
      {"binder": "B6", "median log2 fold change": 0.0715},
      {"binder": "B7", "median log2 fold change": 0.261},
      {"binder": "B8", "median log2 fold change": -0.576},
      {"binder": "B9", "median log2 fold change": -0.63},
      {"binder": "B10", "median log2 fold change": 0.103},
      {"binder": "B11", "median log2 fold change": 0.0749},
      {"binder": "B12", "median log2 fold change": 0.232},
      {"binder": "B13", "median log2 fold change": -0.0496},
      {"binder": "B14", "median log2 fold change": 0.198},
      {"binder": "B15", "median log2 fold change": 0.0926},
      {"binder": "B16", "median log2 fold change": 0.0262},
      {"binder": "B17", "median log2 fold change": 0.0528},
      {"binder": "B18", "median log2 fold change": -0.00832},
      {"binder": "B19", "median log2 fold change": -0.097},
      {"binder": "B20", "median log2 fold change": -0.141},
      {"binder": "B21", "median log2 fold change": 0.124},
      {"binder": "B22", "median log2 fold change": -0.475},
      {"binder": "B23", "median log2 fold change": 0.0109},
      {"binder": "B24", "median log2 fold change": -0.607},
      {"binder": "B25", "median log2 fold change": -0.119},
      {"binder": "B26", "median log2 fold change": 0.0216},
      {"binder": "B27", "median log2 fold change": 0.234},
      {"binder": "B28", "median log2 fold change": 0.292},
      {"binder": "B29", "median log2 fold change": 0.191},
      {"binder": "B30", "median log2 fold change": 0.163},
      {"binder": "B31", "median log2 fold change": 0.113},
      {"binder": "B32", "median log2 fold change": 0.158}
    ]}
  ]
}
